VDR inh: vitamin D3 receptor (human) inhibition | P11473 | VDR-SRC2-3 peptide fluorescence polarization, 2 h | Potency, µM, for inactives: max response, negative = inhibition, actives largely listed as inhibitors | actives 0.93% (n = 400,000) | AID 504847; further: on the % scale 0 is the no-effect control and ±100 the full control effect
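VDR–SRC2-3 interaction, FP format. Cmpds 23 nl via pintool, brief spin, 2 h ambient incubation.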
PLK1 PBD inh: inhibitors of human PLK1 polo-box domain binding | Plk1 PBD binding of FITC phosphopeptide, fluorescence polarization | Potency, µM, inactives show max response, negative = inhibition, hits mostly inhibitors | actives 2.8% (n = 360,000); further: series mostly up to about 57 µM; on the % scale 0 is the no-effect control and ±100 the full control effect; nearly all actives have a fitted effect of over 65% in size
Target sequence (P53350 whole entry, looked up, the tested form may be a part): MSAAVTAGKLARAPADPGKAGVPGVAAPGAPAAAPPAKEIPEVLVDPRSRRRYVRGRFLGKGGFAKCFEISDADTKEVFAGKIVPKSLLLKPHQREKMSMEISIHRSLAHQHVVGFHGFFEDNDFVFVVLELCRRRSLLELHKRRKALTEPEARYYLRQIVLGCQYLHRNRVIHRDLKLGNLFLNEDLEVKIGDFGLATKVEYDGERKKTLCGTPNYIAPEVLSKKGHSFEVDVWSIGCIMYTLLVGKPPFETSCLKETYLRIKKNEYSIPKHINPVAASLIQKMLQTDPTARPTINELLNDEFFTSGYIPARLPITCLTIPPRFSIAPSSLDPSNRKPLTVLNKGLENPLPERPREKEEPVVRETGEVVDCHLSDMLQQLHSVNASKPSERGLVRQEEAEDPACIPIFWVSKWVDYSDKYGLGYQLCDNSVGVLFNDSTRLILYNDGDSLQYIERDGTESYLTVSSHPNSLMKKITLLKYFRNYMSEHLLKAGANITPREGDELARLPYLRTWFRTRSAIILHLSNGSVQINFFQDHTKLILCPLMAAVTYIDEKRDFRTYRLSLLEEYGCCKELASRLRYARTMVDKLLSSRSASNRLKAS
JMJD2A Tudor inh: JMJD2A Tudor domain (human) inhibition; O75164; AlphaScreen JMJD2A-Tudor / H3K4me3 peptide binding; Potency, µM (doses to about 114 µM), for the others: top-dose activity change, negative = inhibition, usual class: inhibitors; actives 4.4% (n = 390,000); further: on the % scale 0 is the no-effect control and ±100 the full control effect; nearly all actives have a fitted effect of over 50% in size
L3MBTL1 inh: L3MBTL1 (human) inhibition; Q9Y468; AlphaScreen L3MBTL1–H3K9me1 peptide binding; Potency, µM (series often up to 57.1 µM), for the others: top-dose activity, negative = inhibition, most hits filed as inhibitors; actives 0.66% (n = 230,000); further: on the % scale 0 is the no-effect control and ±100 the full control effect; nearly all actives have a fitted effect of over 60% in size
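First, the protein-peptide complex forms for 30 min at room temperature (L3MBTL1 50 nM, biotinylated H3K9me1 peptide 75 nM). Next, compounds are pin-transferred and incubated 30 min. Finally, AlphaScreen beads are added and read after 30 min.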
HP1b binding inh: blocks HP1-beta chromodomain binding to methylated histone tails; P83916; AlphaScreen HP1-beta / biotin-H3K9me3 peptide binding; Potency, µM (doses to about 114 µM), for inactives: at the highest dose activity change, negative = inhibition, usual class: inhibitors; actives 0.56% (n = 390,000); further: nearly all actives have a fitted effect of over 70% in size
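AlphaScreen: HP1-beta (50 nM) preformed 30 min with biotin-H3(1-18)K9me3 peptide (50 nM) in PBS pH 7.4, 0.01% Tween-20. Compound added for 30 min at RT, then streptavidin donor/nickel chelate acceptor beads (10 ug/mL) for 30 min.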
BAZ2B block: blocks human BAZ2B; Potency, µM (titrated, usually from 114 µM), for the others: at the top dose activity change, negative = inhibition, hits mostly inhibitors; AID 504333; AlphaScreen BAZ2B-H3K14Ac peptide displacement; actives 4.4% (n = 360,000); Q9UIF8; further: on the % scale 0 is the no-effect control and ±100 the full control effect; nearly all actives have a fitted effect of over 60% in size
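In this displacement format the biotinylated H3(5-23) peptide acetylated at Lys14 serves as ligand at 50 nM, with BAZ2B at 50 nM in PBS pH 7.4 containing 0.01% Tween-20. Donor and acceptor beads are 10 ug/mL final.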
Numbers without * were called inactive; ? = inconclusive; / = not tested or not shown; [ ] = remark or other dose. Compounds with a hit are over-represented: about 6.9% of the library has one in this group of screens. The call rests on the fitted dose curve; in most records, active means well fitted curve in the direction sought with a large enough effect; inconclusive means small, poorly fitted or top-dose-only effect, or another doubt; inactive means no such curve, though single readings can be large; an effect the other way counts as inactive or inconclusive. Potency means the concentration at half of the fitted maximal effect.

SMILES	VDR inh	PLK1 PBD inh	JMJD2A Tudor inh	L3MBTL1 inh	HP1b binding inh	BAZ2B block
O=C(CN1CCC(C(=O)c2ccc(Cl)cc2)CC1)NC1CCCC1	0%	-11%	-8%	/	2%	-14%
CCOc1cc(CNc2ccc3c(c2)OCCO3)cc(Br)c1OC	32%	-2%	40µM*	/	-69%	22µM*
CCN(CC)CCn1c(=S)[nH]c2ccccc2c1=O	3%	-10%	-17%	5%	29%	13%
CC(=O)c1ccc(NC(=O)c2ccc3nc(-c4ccco4)c(-c4ccco4)nc3c2)cc1	?	24µM*	45µM*	/	8.9µM*	11µM*
Cc1cccc(C)c1OCCCn1ccnc1	-4%	-7%	25µM*	22%	?	?
N#Cc1ccccc1OCC(=O)Nc1nc(-c2ccccn2)cs1	/	27µM*	/	/	/	/
Cc1cc(/C=N/NC(=O)c2ccncc2)c(C)n1-c1ccccc1	14%	-1%	-27%	-5%	2%	?
CC1CCCCN1C(=O)c1cccc(NC2=C(Cl)C(=O)N(Cc3ccccc3)C2=O)c1 (centres undefined)	-18%	-4%	?	-9%	12%	-7%
O=C(NCc1n[nH]c(=S)n1-c1ccc(F)cc1)c1ccc(S(=O)(=O)N2CCOCC2)cc1	-21%	?	13µM*	/	13%	-1%
Cn1ccc2cc(S(=O)(=O)N3CCN(C(=O)Nc4cccc(F)c4)CC3)ccc21	18%	/	-12%	/	20%[57 µM]	-3%
Cc1ccc(-c2nc(S(=O)(=O)c3ccc(Cl)cc3)c(N3CCCCC3)o2)cc1	1%	/	-34%	/	?	?
O=C(COC(=O)c1ccccn1)Nc1cccc(Cl)c1	-10%	-7%	-18%	-4%	11%	-35%
CC1CCCCN1CCn1c(=S)[nH]c2ncccc2c1=O (centres undefined)	-12%	-4%	40µM*	-4%	-2%	-25%
Cc1c(C(=O)N(C)Cc2ccccc2)oc2ccc(S(=O)(=O)N3CCCC3)cc12	12%	-10%	-14%	-8%	47%	-24%
CN(C)N1C(N)=C(C#N)C(c2cccs2)C2=C1CCCC2=O (centres undefined)	0%	30µM*	-14%[11.4 µM]	/	-6%	-28%
COc1ccc(C2CC(C)=C(C#N)S(=O)(=O)C2C#N)cc1 (centres undefined)	-2%	-5%	-16%	/	22%	-34%
CC1CCN(CC(O)COC2CC(C)CC(C)(C)C2)CC1 (centres undefined)	-6%	8%	6%	/	64%	/
O=C1OCCC1Sc1nnc(-c2ccc(O)cc2)o1 (centres undefined)	11%	27µM*	0%	?	0%	-4%[57.1 µM]
O=C(/C=C/c1ccc(Cl)cc1Cl)Nc1cccc(S(=O)(=O)NC2=NCCC2)c1	?	17µM*	?	3%	?	/
CCOc1ccc(NS(=O)(=O)c2ccc3[nH]c4c(c3c2)CCCC4)cc1	23%	/	?	/	?	?
CC(=O)N1CCN(c2ccc(NCc3cccc4ccccc34)cc2)CC1	?	24µM*	22µM*	-26%	?	32µM*
COc1ccccc1-c1noc2c1C(=O)N(C(=O)OC(C)(C)C)CC2	/	2%	/	/	/	/
COc1cccc(/C=N/Nc2nccnc2Cl)c1O	-1%	-2%	40µM*	?	21%	14µM*
COc1ccc(O)c(CN2CCN(C/C=C/c3ccccc3)CC2)c1	-14%	-14%	56µM*	-5%	-20%	?
COCCCNC(=O)COc1ccc(Br)cc1Cl	-7%	-12%	-6%	7%	27%	-5%
SMILES	VDR inh	PLK1 PBD inh	JMJD2A Tudor inh	L3MBTL1 inh	HP1b binding inh	BAZ2B block
O=C(CN1C(=O)C2C3C=CC(C4CC34)C2C1=O)Nc1cccc2ncccc12 (centres undefined)	-15%	30µM*	-16%	-2%	1%	-19%
CCCCC(=O)NC(c1ccc(N(CC)CC)cc1)c1ccc2cccnc2c1O (centres undefined)	-9%	-8%	?	?	20%	45µM*
O=C(CSc1nc(=O)n(Cc2ccco2)c2c1CCC2)NCc1ccccc1Cl	20%	/	-10%	/	10%	-14%
COc1ccc2nc3ccccc3nc2c1N	?	-21%	40µM*	?	40µM*	28µM*
COc1ccc(-c2nn(C)c3sc(C(=O)NCc4ccco4)cc23)cc1OC	6%	27µM*	-5%[11.4 µM]	/	-18%	7%
O=C(Nc1ccc(-c2nc3cc(Cl)ccc3o2)cc1)c1cc(Br)ccc1Cl	-15%	/	?	/	50%	-14%
COc1ccc(N2CCN(C3CCCN(S(=O)(=O)c4ccccc4)C3)CC2)cc1 (centres undefined)	-2%	-8%	?	/	?	71µM*
CNC(=S)N/N=C/c1ccc(C(C)C)cc1	-12%	3µM*	?	/	-2%	/
O=C(COc1ccccc1-c1ccccc1)c1ccccc1	-5%	2%	72%	96%	138%	128%
CCOc1ccc(OC(=O)c2cn(-c3ccc(C)cc3)c(=O)c3ccccc23)cc1	1%	/	50µM*	/	25%[57 µM]	1%
Cc1ccc(Cn2c(SCc3ccc(C(=O)N4CCCCC4)cc3)nc3ccncc32)cc1	4%	/	-16%	/	39%	-17%
CCC(Nc1ccc(-c2nc(-c3ccco3)no2)cc1[N+](=O)[O-])c1ccccc1 (centres undefined)	2%	/	-22%	/	44%	-7%
COc1ccc(N2CCN(C(=O)c3nn(C)c4c3CSc3ccccc3-4)CC2)cc1	3%	/	-17%	/	26%	-21%
O=C(NC(NCc1ccccn1)(C(F)(F)F)C(F)(F)F)c1ccco1	-22%	-4%	0.71µM*	?	26%	50µM*
CC[N+]1(CC(O)COC2CC(C)CC(C)(C)C2)CCOCC1 (centres undefined)	-10%	-14%	20µM*	/	31%	-17%
Oc1ccc2ccccc2c1/C=N/n1cnnc1	20%	-15%	-1%	-2%	20%	-3%
O=C(NCc1ccccc1)c1cc(C2CCCN(S(=O)(=O)c3cccs3)C2)on1 (centres undefined)	/	4%	/	/	/	/
CCn1c(SCC(=O)NC(=O)NC(C)(C)C)nc2ccccc21	?	9.5µM*	11µM*	/	?	-4%
Oc1ccc(Br)cc1CNc1ccccn1	?	17µM*	-20%[11.4 µM]	9%	6%	4%
COc1ccc(OCC(O)CN(CC(O)COc2ccc(OC)cc2)c2cccc(O)c2)cc1 (centres undefined)	-13%	-12%	?	/	-16%	45µM*
O=S(=O)(O)c1cc(Cl)cc(N=Nc2ccc(O)cc2O)c1O	?	?	20µM*	/	?	/
O=[N+]([O-])c1ccc(C[n+]2cccc3ccccc32)cc1	-13%	5%	2%	-5%	22%	-18%
Cc1ccc(OCC(=O)N(C)CC(=O)Nc2cccc(F)c2)cc1	-28%	1%	6%	/	21%	-10%
Cc1cc(N)c2cc(NC(=O)/C=C/c3ccccc3Cl)ccc2n1	43%	-5%	63µM*	-24%	-20%	?

Bioassay records: PubChem, National Center for Advancing Translational Sciences (NCATS)
